# An excerpt weighted towards active compounds, which were near 5.4% of everything screened.
# Exocytosis inh: lytic granule exocytosis inhibition | TALL-104 LAMP-1 surface exposure, flow cytometry; cells stimulated with thapsigargin and PMA | inhibition, % at 10 µM | 0.66% of 360,000 active;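 active = inhibition above about 55%, limit read from the data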
# SMARCA2 activ: increases SMARCA2 function in MMTV reporter cells; MG213 cells, MMTV-luciferase reporter, dexamethasone, overnight; activation, % at 9.1 µM; 1% of 370,000 active; in the data active = activation above about 7.8%;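 also: 0% = vehicle wells and 100% = reference activator wells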
# M18AAP inhibitor: PfM18AAP enzyme inhibition; 1.2% of 290,000 active; recombinant PfM18AAP, H-Glu-NHMec fluorogenic cleavage; inhibition, % at 7.35 µM; AID 1822;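 active = inhibition above the campaign mean inhibition over all tested compounds plus 3 SD, cut at about 28% in these data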;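 also: 0% = plate median of test compound wells and 100% = 2 mM ZnCl2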
# ALR H2O2 inh: human ALR oxidase inhibition via reduced H2O2; 3.8% of 290,000 active; inhibition, % (concentration not given with the values); P55789; AID 485317; purified ALR, DTT oxidation, H2O2 HRP-luminol luminescence;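 active = mean replicate inhibition above about 79%, with every replicate also reaching it, limit read from the data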
# JMJD2C inh: blocks human GASC-1 demethylase activity; Q9H3R0; GST-JMJD2C(1-420) H3K9me3 demethylation, DELFIA europium; inhibition, % at 2.35 µM; 0.069% of 330,000 active;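 active = more than half of a compound's replicate wells show inhibition beyond 50%, single wells judged on their own value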;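 also: signal counts dimethyl H3K9 product captured on neutravidin plate; 0% = median of DMSO wells and 100% = 0.3 times that DMSO median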
# Target sequence (Q9H3R0 1-420 limits assumed): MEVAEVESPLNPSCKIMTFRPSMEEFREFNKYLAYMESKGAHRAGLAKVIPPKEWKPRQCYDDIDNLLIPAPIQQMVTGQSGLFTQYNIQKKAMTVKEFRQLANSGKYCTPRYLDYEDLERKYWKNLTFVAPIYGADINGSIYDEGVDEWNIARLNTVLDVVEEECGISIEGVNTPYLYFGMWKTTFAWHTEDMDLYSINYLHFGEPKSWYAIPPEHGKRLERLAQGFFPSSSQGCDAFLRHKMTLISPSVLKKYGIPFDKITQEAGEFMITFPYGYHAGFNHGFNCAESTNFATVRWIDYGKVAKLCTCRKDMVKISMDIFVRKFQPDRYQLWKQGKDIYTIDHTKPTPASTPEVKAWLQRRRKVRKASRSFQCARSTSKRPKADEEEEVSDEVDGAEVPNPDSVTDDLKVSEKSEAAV
# beta cell repl: induces beta-cell replication in MIN6 cells. MIN6 cells proliferation, ATPlite luminescence, 48 h; cells starved in 0.2% serum; 100% = growth in 10% serum. proliferation, % at 10 µM. 0.29% of 330,000 active. AID 2380;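 active = compounds whose signal lies at least 3.5 SD above the mean of all wells on their plate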;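 also: 0% = DMSO-treated cells in low-serum medium and 100% = 10% serum control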
# * = called active by the depositor; . = no result shown.
SMILES,Exocytosis inh,SMARCA2 activ,M18AAP inhibitor,ALR H2O2 inh,JMJD2C inh,beta cell repl
CCOC(=O)c1c(N)ssc1=S,12.4,3.5,21.2,67.7,5.2,-2.4
Cc1ccccc1OCC(=O)Nc1ccc(S(=O)(=O)Nc2ccccn2)cc1,-2.8,-2.6,2.1,98.5*,4.4,2.0
C/C(=N\Nc1ccc(Cl)cc1)c1c(O)cc(C)oc1=O,2.0,4.2,10.8,98.6*,13.2,-2.5
NC(=S)NNc1cc(Cl)cc(Cl)c1,-2.1,-1.7,9.9,97.5*,-4.9,-1.2
COc1ncnc2c1ncn2CCCN1CCN(C(=O)C2CC2)CC1,-2.2,-5.0,.,.,.,.
CCN(CC)c1ccc(C2C(C(=O)OC)=C(C)NC(C)=C2C(=O)OC)cc1,-2.5,4.5,7.3,98.8*,8.9,1.5
COCc1cc(N2CCNC[C@H]2C)ccc1N1CCN(Cc2ccccc2)[C@H](C)C1,.,-0.1,.,.,.,.
CC(C)[C@H](NC(=O)OC(C)(C)C)c1cc(C(=O)N2CCOCC2)c(N)s1,1.3,4.9,.,.,.,.
C=CCN1C(=O)[C@H](CC(=O)NCc2ccc(C)o2)[C@@]2(C(=O)OCC)CCCC=C12,.,-1.5,.,.,.,.
O=C(N/N=C/c1cc(Br)c(O)c(Br)c1O)c1cccnc1,65.0*,-1.9,22.6,41.6,17.7,-2.2
COc1ccc(C(C[N+](=O)[O-])C2(c3ccc(OC)c(OC)c3)C(=O)c3ccccc3C2=O)cc1 (configuration not stated),50.3,.,34.6*,62.0,8.4,.
Cc1cc2oc(C(=O)N(Cc3ccccc3)c3ccccn3)cc(=O)c2cc1Cl,56.7*,-4.0,-0.4,-12.9,-4.5,-3.3
CCN1CCN(CCCNC(=O)CS(=O)(=O)Cc2nc(-c3cccc(OC)c3)oc2C)CC1,-2.5,-4.3,-6.6,90.5*,1.8,1.5
CSc1ccc(NC(=O)NCCN2CCc3ccccc3C2)cc1,-3.5,2.4,1.8,97.8*,1.2,-0.7
CCN1CCCc2cc(CN(CCN3CCOCC3)C(=S)Nc3ccc(OC)cc3)ccc21,0.5,-3.5,7.2,99.3*,1.3,1.0
COc1ccc(Cn2ccc3ccc(-c4ccc5ccn(C(=O)c6ccccc6C)c5c4)cc32)cc1,.,0.3,.,.,.,.
CCCCNc1ccc2c(c1)OC[C@H](C)NS2(=O)=O,.,-2.4,.,.,.,.
O=C(CSC1CCCCC1)N1CCN(c2ccccc2)CC1,0.2,-0.7,7.7,98.0*,3.4,-4.9
O=C(CSc1ccc2c(c1)OCCO2)Nc1ccc(Br)cn1,-1.6,-1.7,-0.5,-7.3,-16.6,-2.4
COc1cccc(N(C)C(=O)[C@@H](C2CC2)[C@@H](O)c2ccc(C(C)=O)cc2)c1,.,-1.8,.,.,.,.
CCOC(=O)N1CCC(NC(=O)CS(=O)Cc2nc(-c3ccc(OC)c(OC)c3)oc2C)CC1 (configuration not stated),-3.3,4.6,-9.5,99.7*,-2.4,-0.5
COc1ccc(-c2ccc3c(n2)CCCN3S(=O)(=O)c2ccc(C(F)(F)F)cc2)cc1,.,-3.8,.,.,.,.
CCN(CC)S(=O)(=O)c1ccc(C(=O)/C=C/c2ccc(-c3ccc([N+](=O)[O-])cc3)o2)cc1,5.6,-1.5,28.2*,-8.1,22.5,-5.2
O=C(NC(=S)Nc1ccccc1Br)c1cccnc1,-8.2,-1.8,12.4,0.4,-10.7,-1.4
O=C(CSc1nnc(-c2ccccc2)n1Cc1ccco1)Nc1ccc(OCc2ccccc2)cc1,.,-6.7,.,.,.,.
SMILES,Exocytosis inh,SMARCA2 activ,M18AAP inhibitor,ALR H2O2 inh,JMJD2C inh,beta cell repl
Cc1nc2ccc(C(=O)N3c4ccccc4N=C(c4ccc5c(c4)OCO5)C3C(=O)NCc3ccccc3)cc2[nH]1 (configuration not stated),8.4,-2.9,.,.,.,.
CCOC(=O)[C@]12CCCCC/C=C\1N(CCc1ccc(Cl)cc1)C(=O)[C@H]2CC(=O)N1CCC(c2ccccc2)CC1,.,-2.3,.,.,.,.
COC(=O)C1CN(CCc2ccccc2)CCS(=O)(=O)N1Cc1ccc(OC)cc1 (configuration not stated),.,-0.9,.,.,.,.
O=S(=O)(CS(=O)(=O)c1ccc(Br)cc1)c1ccc(Br)cc1,.,-4.1,.,.,.,.
COc1ccc2nc(C)cc(SCC(=O)Nc3c(C)cc(C)cc3C)c2c1,-5.0,1.1,-0.6,.,13.8,-2.4
COc1ccc(CN2C(=O)C(CC(=O)NCC3CCCCC3)CC(C(=O)N(C)C)=C2C)cc1 (configuration not stated),4.9,-0.7,.,.,.,.
CC1(C(=O)N2CCN(c3ccccc3)CC2)CC1(Cl)Cl (configuration not stated),-2.9,-4.2,5.0,96.2*,-2.4,0.7
